Several values for one entry are separate records, joined by “and”; a condition that tells them apart may be missing. Equal values may be shown once. Inconclusive results are not listed. Activity calls are given as the source filed them. Unless noted, calls come from the whole dose curve; as a rule, active = well fitted curve in the direction sought with a large enough effect; inconclusive = small, poorly fitted or top-dose-only effect, or another doubt; inactive = no such curve, though single readings can be large; an effect the other way counts as inactive or inconclusive.
Experiments:
[1] = molecular target: Cytochrome P450 2D6 (Homo sapiens) (UniProt P10635); experiment: Cytochrome P450 family 2 subfamily D member 6 (CYP2D6) small molecule antagonists: luciferase biochemical (cell-free) qHTS assay (AID 1645840; active = well fitted curve in the direction sought with a large enough effect in the repeat runs; an effect the other way counts as inactive or inconclusive; note: nearly all actives have a fitted effect of over 55% in size; note: potency is the fitted concentration of half-maximal effect)
Method in brief: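 P450-Glo CYP2D6 system: proluciferin substrate converted by enzyme to luciferin, read by luminescence proportional to activity. Enzyme-substrate mix with compound 10 min at room temperature, then NADPH regeneration 1 h before detection reagent.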

[2] = Primary qHTS for inhibitors of nuclear receptor binding SET domain protein 2 (NSD2) in an isogenic RCH-ACV NSD2 p.E1099K mutant (9B) (AID 1645876); note: nearly all actives have a fitted effect of over 70% in size; note: potency is the fitted concentration of half-maximal effect
[3] = Primary qHTS for inhibitors of nuclear receptor binding SET domain protein 2 (NSD2) in an RCH-ACV wild type WT cells (2C) (AID 1645877); note: nearly all actives have a fitted effect of over 70% in size; note: potency is the fitted concentration of half-maximal effect
[4] = molecular target: N-terminal Xaa-Pro-Lys N-methyltransferase 1 (Homo sapiens) (UniProt Q9BV86); experiment: Confirmatory qHTS for Inhibitors of N-terminal methyltransferase 1 (NTMT1): MTaseGlo Assay (AID 1645874);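 note: luminescence from SAH made as NTMT1 methylates SPKRIA peptide using SAM; series mostly up to about 100 µM; nearly all actives have a fitted effect of over 65% in size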
Method in brief: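 Enzyme mix (125 nM NTMT1, 100 uM SAM) + compound, 15 min RT; + 1 uM SPKRIA, 30 min RT, dark; MTase-Glo reagent 30 min, detection solution 30 min; luminescence. % inhibition vs no-enzyme/DMSO controls, 4-parameter Hill fit.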

Cytochrome P450 2D6 (Homo sapiens), sequence (P10635 whole entry, looked up): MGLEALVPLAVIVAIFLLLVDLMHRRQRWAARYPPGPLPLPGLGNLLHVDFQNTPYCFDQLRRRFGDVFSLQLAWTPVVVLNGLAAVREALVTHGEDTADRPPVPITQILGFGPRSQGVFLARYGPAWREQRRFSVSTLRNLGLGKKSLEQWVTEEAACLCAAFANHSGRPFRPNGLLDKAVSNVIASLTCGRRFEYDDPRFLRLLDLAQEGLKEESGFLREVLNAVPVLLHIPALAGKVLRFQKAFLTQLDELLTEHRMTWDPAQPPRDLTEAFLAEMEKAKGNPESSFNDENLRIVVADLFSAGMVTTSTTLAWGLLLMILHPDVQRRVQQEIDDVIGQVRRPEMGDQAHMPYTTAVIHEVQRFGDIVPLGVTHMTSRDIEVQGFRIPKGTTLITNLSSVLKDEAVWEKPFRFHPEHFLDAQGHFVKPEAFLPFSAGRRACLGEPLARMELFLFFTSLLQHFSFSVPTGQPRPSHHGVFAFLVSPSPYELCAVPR
N-terminal Xaa-Pro-Lys N-methyltransferase 1 (Homo sapiens), sequence (Q9BV86 whole entry, looked up): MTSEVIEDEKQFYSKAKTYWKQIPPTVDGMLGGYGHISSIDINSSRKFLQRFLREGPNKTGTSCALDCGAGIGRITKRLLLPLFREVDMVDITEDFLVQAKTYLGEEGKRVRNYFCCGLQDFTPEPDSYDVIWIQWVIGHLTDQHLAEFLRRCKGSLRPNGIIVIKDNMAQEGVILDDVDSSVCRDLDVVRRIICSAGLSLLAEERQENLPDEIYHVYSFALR

| Structure (SMILES) | Potency [1] | Potency [2] | Potency [3] | Potency [4] |
| --- | --- | --- | --- | --- |
| Cc1cccc(C#Cc2cc(F)cc(C#N)c2)n1 | inactive | inactive |  |  |
| CC(C)(Cc1ccccc1)NCC(O)c1ccc(O)c(NS(C)(=O)=O)c1 (centres undefined) | 3790 nM (active) | inactive |  |  |
| N#Cc1ccc(O[C@@H]2c3ccccc3C[C@H]2N2CCC[C@@H](N)C2)c(Cl)c1 | 169 nM (active) | 20.5 µM (active) | 18.3 µM (active) |  |
| O=C(NCC1CCN(Cc2cccc(Cl)c2)CC1)[C@@H]1CCCN(c2ncnc3c2nc2n3CCCC2)C1 | 15100 nM (active) | inactive | inactive |  |
| CN(C)CCn1cc(-c2ccc(F)cc2)c(-n2cccc2)n1 | 15100 nM (active) | inactive | inactive |  |
| CC(C)NCCCn1c(Sc2cc3c(cc2I)OCO3)nc2c(N)ncnc21 | 536 nM (active) | 0.365 µM (active) | 0.325 µM (active) |  |
| Cn1cc(-c2cnn3c(N)c(Br)c([C@@H]4CCCNC4)nc23)cn1 | 10700 nM (active) | 1.15 µM (active) and 3.72 µM (active) | 1.15 µM (active) and 4.17 µM (active) |  |
| C#Cc1cccc(Nc2nc3cc(C(=O)O)ccc3c3cncnc23)c1 | inactive | 4.09 µM (active) | 2.58 µM (active) |  |
| CN1CCN(c2ccc(OC(F)(F)F)c(Nc3ncc4c(n3)-c3c(c(C(N)=O)nn3CCO)CC4)c2)CC1 | inactive | 57.8 nM (active) and 118 nM (active) | 72.8 nM (active) and 132 nM (active) |  |
| CN1CCN(S(=O)(=O)c2ccc(-c3cnc(N)c(C(=O)Nc4cccnc4)n3)cc2)CC1 | inactive | 0.317 µM (active) | 0.317 µM (active) |  |
| Cc1ccc(N2CCN(CCC3NC(=O)c4ccccc43)CC2)cc1C (centres undefined) | inactive | inactive | inactive |  |
| CCC(CC)Nc1nc(C)c(-c2ccc(OC(F)(F)F)cc2OC)nc1OC | inactive | inactive | inactive |  |
| O=C(Nc1cc(C(F)(F)F)cc(C(F)(F)F)c1)c1cnc(Cl)nc1C(F)(F)F | 19000 nM (active) | 25.8 µM (active) |  |  |
| CCN1CCN(Cc2ccc(NC(=O)c3ccc(C)c(Oc4ccnc5[nH]ccc45)c3)cc2C(F)(F)F)CC1 | 10700 nM (active) | 0.713 µM (active) | 0.713 µM (active) |  |
| COc1ccnc(CS(=O)c2nc3cc(OC(F)F)ccc3[nH]2)c1OC (centres undefined) | inactive | inactive | inactive |  |
| Cc1nc2c(C(F)(F)F)cccc2nc1-c1ccc(-c2cccc(S(C)(=O)=O)c2)cc1 | inactive | inactive | inactive |  |
| COc1ccncc1C(=O)NC(=O)Nc1ccc(-c2ccccc2)c(C(F)(F)F)c1 | 19000 nM (active) | inactive | inactive |  |
| Cc1c(C2=CCN(C(=O)N(C)C(C)C)CC2)nnn1-c1cccnc1F | inactive | inactive | inactive |  |
| N#Cc1cc(C2=Nc3ccc(Br)cc3NC(=O)C2)ccn1 | 477 nM (active) | inactive |  |  |
| CC(=O)Nc1nc(C)c(-c2nc(N3CCCC(O)C3)no2)s1 (centres undefined) | 4250 nM (active) | 0.916 µM (active) | 1.15 µM (active) |  |
| COc1ccccc1S(=O)(=O)Nc1ccc2c(c1)CN(C)C(=O)N2 | inactive | 1.83 µM (active) | 1.63 µM (active) |  |
| CC(C)Oc1ccc(-c2cnc3c(-c4ccnc5ccccc45)cnn3c2)cc1 | inactive | inactive | inactive |  |
| Cc1cc(CS(=O)(=O)c2ccccc2)cc(OCc2ccc(CN3CCCC3CO)cc2)c1 (centres undefined) | 952 nM (active) | 14.5 µM (active) |  |  |
| CC(C)(Cc1nc(-c2ccc(O)cn2)no1)C(=O)NC1=C(C(=O)O)CCCC1 | inactive | inactive |  |  |
| O=C(Nc1ccccc1Cl)c1cnc2ccc(C3CCNCC3)cn12 | inactive | 1.29 µM (active) | 2.3 µM (active) |  |
| CC(NC(=O)Cc1cc(F)cc(F)c1)C(=O)NC1C(=O)N(C)c2ccccc2-c2ccccc21 (centres undefined) | inactive | 2.58 µM (active) | 3.25 µM (active) |  |
| Cc1nc2ccc(-n3ncc(C(=O)c4cc5ccccc5[nH]4)c3N)cc2[nH]1 | 23900 nM (active) | 3.25 µM (active) and 2.63 µM (active) | 7.28 µM (active) and 4.17 µM (active) |  |
| CC1=C(c2ccc(NC(=O)c3c(F)cccc3F)cc2)CN(c2nccs2)CC1 | inactive | inactive |  |  |
| O=c1nc(-c2ccccn2)sc2ccccc12 | inactive | 4.59 µM (active) | 1.63 µM (active) | inactive |
| C[C@H](Nc1ncnc2nc[nH]c12)c1cc2cccc(Cl)c2c(=O)n1-c1ccccc1 | inactive | 4.09 µM (active) and 372 nM (active) | 7.28 µM (active) and 4.68 µM (active) |  |
